Assay outcomes from PubChem.
Six1-Eya2 blk: Six1/Eya2 interaction inhibition | Q15475+O00167 | 0.56% of 360,000 active | AlphaScreen GST-Six1/His-Eya2 binding, biochemical; stronger effect = lower value | activity change, % (no concentration beside the values); in the data active means activity change below about -65%; inconclusive means mostly about -30% to -63%; further: on the % scale 0 is the no-effect control and ±100 the full control effect
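Compounds are tested against tagged Six1 and Eya2 proteins bridged by glutathione donor and nickel acceptor beads; after a one-hour incubation at 37 °C without light, AlphaScreen emission is recorded.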
p53 reactivation: re-activators of mutant p53; H1299 p53-A138V BP100-luciferase reporter, luminescence, 24 h; Potency, µM (series often up to 92.2 µM), for inactives: at the highest dose activity change, positive = activation, actives largely listed as activators; 0.063% of 320,000 active; AID 504706; further: potency means the concentration at half of the fitted maximal effect; % of control where 0% means no effect; nearly all actives have a fitted effect of over 45% in size
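H1299 (p53-null), stable ts p53-A138V + BP100-Luc; 1000 cells/well, Opti-MEM/10% FBS; cpd 4 pt, 1:5; 24 h, 37 deg C, 5% CO2; detection reagent 10 min RT; luminescence.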
RORg inh: blocks mouse ROR gamma transcriptional activity | AID 2551 | Drosophila S2 Gal4-RORgamma UAS-luciferase reporter, 20 h | 5.4% of 310,000 active | P51450 | Potency, µM (titrated, usually from 53.6 µM), inactives show at the top dose activity change, negative = inhibition, usual class: inhibitors; further: potency means the concentration at half of the fitted maximal effect; on the % scale 0 is the no-effect control and ±100 the full control effect; nearly all actives have a fitted effect of over 60% in size
Target sequence (P51450 whole entry, looked up, the tested form may be a part): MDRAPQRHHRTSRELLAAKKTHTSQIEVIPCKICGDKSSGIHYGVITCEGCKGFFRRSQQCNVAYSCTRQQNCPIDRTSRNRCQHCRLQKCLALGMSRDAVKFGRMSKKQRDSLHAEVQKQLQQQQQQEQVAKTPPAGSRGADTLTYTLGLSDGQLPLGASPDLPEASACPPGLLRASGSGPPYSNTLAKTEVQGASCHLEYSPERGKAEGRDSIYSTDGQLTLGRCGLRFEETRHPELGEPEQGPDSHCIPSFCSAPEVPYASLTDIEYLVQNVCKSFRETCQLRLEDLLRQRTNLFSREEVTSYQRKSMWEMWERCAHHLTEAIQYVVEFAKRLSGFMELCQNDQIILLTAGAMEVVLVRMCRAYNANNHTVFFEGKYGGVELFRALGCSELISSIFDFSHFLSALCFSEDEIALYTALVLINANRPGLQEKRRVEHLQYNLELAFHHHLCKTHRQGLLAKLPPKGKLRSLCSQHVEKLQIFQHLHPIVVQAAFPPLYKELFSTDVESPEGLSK
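In this cell-based reporter format, copper sulfate (700 uM final) drives Gal4–ROR gamma fusion expression from a metallothionein promoter in Drosophila Schneider cells; compounds preincubated 1 hr, reporter read after 20 hr at ambient temperature.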
VP16 counter: Gal4-VP16 reporter inhibition counter-screen. AID 2546. Potency, µM (top dose mostly 53.6 µM), for inactives: at the top dose activity, negative = inhibition, most hits filed as inhibitors. 3.5% of 310,000 active. Drosophila S2 Gal4-VP16 UAS-luciferase, luminescence, 20 h;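 further: Gal4-VP16 expression switched on by copper sulfate through the metallothionein promoter; potency means the concentration at half of the fitted maximal effect; on the % scale 0 is the no-effect control and ±100 the full control effect; nearly all actives have a fitted effect of over 50% in size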
CtBP-E1A blk: blocks the CtBP interaction with E1A; activity change, % (no concentration beside the values); AID 651724; 0.49% of 340,000 active; AlphaScreen GST-E1A/His-CtBP binding, 1536-well; stronger effect = lower value; in the data active means activity change below about -65%; inconclusive means mostly about -30% to -63%; further: on the % scale 0 is the no-effect control and ±100 the full control effect
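Protein mix (5X: 125 nM each GST-E1A, His-CtBP) was incubated with pinned compound 2 h at 37 deg C in dark, in 50 mM Tris pH 8.0 buffer with 300 mM NaCl. Glutathione donor and nickel acceptor beads followed; AlphaScreen signal read after 1 h.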
The depositor's hits bear a star; ? = inconclusive; . = not tested or not shown; [ ] = another dose, or the depositor's remark. Most compounds without a hit are left out; they make up all but 5.4% or so of the library. Unless noted, the call rests on the fitted dose curve; in most records, active means well fitted curve in the direction sought with a large enough effect; inconclusive means small, poorly fitted or top-dose-only effect, or another doubt; inactive means no such curve, though single readings can be large; an effect the other way counts as inactive or inconclusive.

SMILES	Six1-Eya2 blk	p53 reactivation	RORg inh	VP16 counter	CtBP-E1A blk
CC(C)c1ccc(O)c(NC(=S)NC(=O)c2ccc3c(c2)OCO3)c1	-19	?	0.56µM*	1.4µM*	-10
COc1ccc(NC(=S)Nc2ccccc2OC)c(OC)c1	3	-6%	14%	1%[10 µM]	-1
CCOc1ccc(NS(=O)(=O)c2ccc(C(=O)N(C)CCc3ccc(OC)c(OC)c3)cc2)cc1	-3	-3%	?	7.1µM*	8
Cn1ccnc1C(O)c1cc(C(C)(C)C)c(O)c(C(C)(C)C)c1 (stereo not drawn)	-4	17%	10µM*	?	14
CN(c1ccccc1)c1nc(N2CCCC2)nc(-n2ccnc2)n1	-7	3%	4.5µM*	11µM*	-4
CCOc1ccc(C(=O)Nc2nnc(S(=O)(=O)Nc3ccccc3C)s2)cc1	-2	3%	15%	?	-1
Oc1ccc(/C=N/Nc2nn3cnnc3c3ccccc23)cc1	-89*	11%	-14%	-8%	-90*
Cc1ccc(C(=O)Nc2ccc([N+](=O)[O-])cn2)o1	-8	?	38%	-2%	2
Cc1sc2ncnc(N3CCN(CCOc4ccc(Cl)cc4)CC3)c2c1C	-6	-4%	?	3.5µM*	-20
COc1ccccc1Cn1c(=S)[nH]c2ccc(Br)cc2c1=O	11	0%	2µM*	5.6µM*	7
COCCN(C(=S)Nc1cccc(OC)c1)C(C)c1cccs1 (stereo not drawn)	4	-13%	?	?	-1
CN(C)/C=N/C(=S)Nc1ccccc1F	0	12%	-30%	-2%	-1
CCCCn1c(SCC(=O)NCc2ccccc2)nc2ccc(N3CCOCC3)cc2c1=O	-1	9%	?	?	3
COc1ccccc1/C=C1\SC(=S)N(CC(=O)NC2CCS(=O)(=O)C2)C1=O (stereo not drawn)	-7	6%	-26%	-5%	-7
COc1ccc(NC(=S)NC2CCCCC2)cn1	11	-3%	13µM*	?	4
C=CCn1c(CNc2ccccc2)nnc1SCC(=O)N/N=C/c1ccccc1O	-72*	?	10µM*	16µM*	?
N/C(Cc1ccc(Cl)cc1Cl)=N\OC(=O)c1ccccc1	-1	-2%	13µM*	-2%	.
Cc1cc(C)c2c(N)c(S(=O)(=O)c3ccccc3)sc2n1	4	4%	1%	?	-1
CCOc1cccc(C(=O)Nc2ccc(N3CCCC3)cc2)c1	?	.	?	-6%	?
CC1=NN(C(N)=S)C(=O)C1N=Nc1cccc([N+](=O)[O-])c1 (stereo not drawn)	7	6%	0.5µM*	1.6µM*	3
CCOc1cc(Br)cc(/C=N/NC(=O)c2cccnc2)c1O	-67*	.	0.79µM*	1µM*	-92*
CC(=O)Nc1ccc(S(=O)(=O)NCc2ccncc2)cc1	6	-2%	7.1µM*	2µM*	0
COC(=O)[C@]12CCCCC=C1N(Cc1ccco1)C(=O)[C@H](CC(=O)NCCCN1CCCC1=O)C2	9	.	.	.	3
Cn1c(=O)c(-c2ccc(F)cc2)nc2cnc(OCc3ccccc3)nc21	.	.	-2%	2%	.
COC(=O)[C@@H]1CC[C@H](C)[C@@H](c2ccc(C)cc2)N1C(=O)c1ccc(/C=N\O[C@@H]2O[C@H](COC(C)=O)[C@H](OC(C)=O)[C@H](OC(C)=O)[C@H]2OC(C)=O)cc1	.	.	7%[10 µM]	-3%[10 µM]	.
SMILES	Six1-Eya2 blk	p53 reactivation	RORg inh	VP16 counter	CtBP-E1A blk
N=c1n(CCCOc2ccccc2Cl)c2ccccc2n1CC(N)=O	-1	3%	-18%	-13%	3
CCOC(=O)C1=C(C)NC(=S)NC1/C=C/c1ccccc1 (stereo not drawn)	13	-10%	1.8µM*	2µM*	12
CC(C)(C)c1cn(-c2ccc(Cl)cc2)c(=S)[nH]1	0	1%	4.5µM*	5.6µM*	-4
Cc1cc(C)cc(NC(=S)NCC2CCCO2)c1 (stereo not drawn)	5	-5%	11µM*	35µM*	-1
COc1ccc(S(=O)(=O)Nc2ccc(F)c(Cl)c2)cc1OC	5	2%	-16%	7.1µM*	-5
Cc1ccc(C(=O)Nc2ccccc2N2CCCCC2)o1	-1	-27%	-33%	-4%	9
CC(=O)N(Cc1ccc(F)cc1)Cc1nc2ccccc2c(=O)[nH]1	2	-4%	16µM*	?	.
COc1cccc(NC(=S)N2CCCC2)c1	-6	2%	5%	2%	-2
CCCC(=O)NC(=S)Nc1ccccc1OC	6	.	10µM*	?	-9
O=c1c2ccccc2nc(-c2ccccc2)n1CCN1CCOCC1	5	3%	7%	-2%	-2
CC1=NN(c2ccccc2)C(=O)C1C(=O)c1ccccc1 (stereo not drawn)	9	?	?	?	5
CC1(C(=O)NS(=O)(=O)c2ccccc2C(F)(F)F)CCN1C(=O)c1cccc(F)c1 (stereo not drawn)	-1	.	.	.	0
Cc1cc(=O)oc2cc(NC(=O)C(C)N3C(=O)C4CCCCC4C3=O)ccc12 (stereo not drawn)	0	-9%	.	.	-1
CCC(C)[C@H]1CNC(=S)N1CCC12CC3CC(CC(C3)C1)C2 (stereo partly drawn)	4	1%	0.89µM*	2.8µM*	4
COc1cnc(-c2ccccn2)nc1Oc1cccc(Cl)c1	?	-1%	2.8µM*	16µM*	?
S=C(Nc1ccccc1)N1CCCCCCC1	4	-3%	?	-5%	3
Cc1ccc(C)c(SCC(=O)NNC(=O)c2csc(N3CCOCC3)n2)c1	3	-11%	8.9µM*	?	5
NC(c1csc(Nc2ncccn2)n1)C1CCCCC1 (stereo not drawn)	?	.	.	.	-67*
Cc1nc2ccccc2n1Cc1ccccc1Br	0	.	?	13µM*	2
CC(=O)c1cccc(NC(=O)c2ccc3c(=O)n4c(nc3c2)CCCCC4)c1	-7	3%	2.5µM*	5µM*	-4
COc1ccccc1OCCn1c(=O)n(C)c2ccccc21	0	16%	27%	-8%	-5
c1csc(CNc2ncncc2-c2ccoc2)c1	.	.	17%	-3%	.
C=CCNC(=S)NCC1COc2ccccc2O1 (stereo not drawn)	-5	8%	11µM*	-23%	-2
Cc1ccc(CNC(=O)Cc2noc3ccccc23)cc1	-18	3%	-10%	-1%	-11
Cc1ncc(CO)c2cc(C(=O)Nc3ccccc3Cl)c(=Nc3cccc(C(N)=O)c3)oc12	-4	-4%	2%	-11%	-11
